According to PubChem BioAssay (NCI):
This is part of a sample that, as a whole, favours compounds with a hit. Of some 79,000 tested, about 15% had one in any assay. Calls of active or inactive are those of the source. Cut-off read from the data, not from the text of the source: active = growth inhibition above about 70%; inactive = the rest.

Tests used:
[1] = NCI Yeast Anticancer Drug Screen. Data for the rad50 strain (AID 155);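 note: 0% = growth of vehicle-only cultures of the same strain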; details: S. cerevisiae rad50 strain growth inhibition; at 50.0 µM; stronger effect = higher value
How it was run: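 Inhibition values express reduced yeast growth in compound-treated cultures relative to vehicle-treated controls.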

[2] = NCI Yeast Anticancer Drug Screen. Data for the mec2-1 strain (AID 157); details: S. cerevisiae mec2-1 strain, at 50.0 µM, stronger effect = higher value
How it was run: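 Each compound was tested on mec2-1 yeast, a strain altered in DNA damage repair or cell cycle control. Growth inhibition is reported relative to vehicle.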

[3] = NCI Yeast Anticancer Drug Screen. Data for the sgs1 mgt1 strain (AID 161);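 note: 0% = growth of cultures given vehicle only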; details: S. cerevisiae sgs1 mgt1 strain, at 50.0 µM, stronger effect = higher value
How it was run: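 Test agents were incubated with a DNA-repair-mutant yeast strain. Growth was then read and compared against vehicle-treated controls.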

[4] = NCI Yeast Anticancer Drug Screen. Data for the cln2 rad14 strain (AID 165);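 note: 0% = growth equal to vehicle treated cultures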; details: S. cerevisiae cln2 rad14 strain, at 50.0 µM, stronger effect = higher value
How it was run: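 Test compounds were added to cln2 rad14 yeast cultures; inhibition of growth was then determined by comparison with vehicle treatment.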

[5] = NCI Yeast Anticancer Drug Screen. Data for the bub3 strain (AID 167); details: S. cerevisiae bub3 mutant strain, at 50.0 µM, stronger effect = higher value
How it was run: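 Steps: expose the mutant yeast strain to compound; grow alongside vehicle-treated cultures; measure growth; express inhibition against the vehicle cultures.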

[6] = NCI Yeast Anticancer Drug Screen. Data for the mlh1 rad18 strain (AID 175); details: S. cerevisiae mlh1 rad18 strain growth inhibition; at 50.0 µM; stronger effect = higher value
How it was run: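 Inhibition values reflect reduced growth of mutant yeast versus vehicle-treated controls following compound exposure; the mutations affect DNA damage repair.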

Measured: growth inhibition

Cc1ccc(S(=O)(=O)N/N=C2\CCC3CC2C3(C)C)cc1 (stereo unspecified)
inactive: [1] 1% | [2] 2.05% | [3] -14.2% | [4] -20.1% | [5] -6.05% | [6] 5.95%

CN1CCN(C2=NCCO2)CC1
inactive: [1] 6.4% | [2] 22.1% | [3] 32.3% | [4] 32% | [5] 12.8% | [6] 20.2%

C/C(C#N)=C1/Nc2ccccc2NC1=O
inactive: [1] 0.55% | [2] 9.25% | [3] -24.6% | [4] -10.4% | [5] 15.1% | [6] 4.55%

O=C1c2ccccc2C(=O)C2CC(c3ccccc3)=CCC12 (stereo unspecified)
inactive: [1] 10.6% | [2] 10.1% | [3] -5.8% | [4] -35.6% | [5] 52.9% | [6] 0.9%

Cn1c(-c2ccc(/C=N/N=C(N)N)cc2)c[n+]2ccccc12
inactive: [1] 8.85% | [2] 4.3% | [3] 4% | [4] 0.8% | [5] -3.85% | [6] 32.5%

CCC/C(Cl)=N\OC(=O)Nc1ccc(OC(F)(F)F)cc1
active: [3] 91%
inactive: [1] 24% | [2] 24.8% | [4] 20.1% | [5] 28.8% | [6] 58.6%

N#CC(CN1CCCCC1)c1ccccc1 (stereo unspecified)
inactive: [1] 5.4% | [2] 1.55% | [3] 5.2% | [4] -41.4% | [5] -8.75% | [6] 0.8%

Cc1ccc(C(=O)c2ccccc2Cc2cccc3ccccc23)c(C)c1
inactive: [1] 4.35% | [2] 6.6% | [3] 1.2% | [4] -13.7% | [5] 12.6% | [6] -14.5%

O=C(Nc1ccc(Cl)cc1)Nc1nnc(-c2ccc(-c3nnc(NC(=O)Nc4ccc(Cl)cc4)o3)cc2)o1
inactive: [1] 28.4% | [2] 0.4% | [3] 26.4% | [4] -34.3% | [5] 18% | [6] 21.6%

COc1ccc(OC)c(C(=O)CCCCCCCCC(=O)c2cc(OC)ccc2OC)c1
inactive: [1] 27.2% | [2] 8% | [3] 3.85% | [4] 25.4% | [5] -3.95% | [6] 7.25%

CCOc1ccc(/C=C/c2ccc3ccccc3[n+]2C)cc1OCC
inactive: [1] 16.1% | [2] 9% | [3] -5.3% | [4] -14% | [5] -1.35% | [6] 19.7%

CN(Cc1ccccc1)c1ccccn1
inactive: [1] -12.9% | [2] -21.8% | [3] -18.9% | [4] -2.05% | [5] -12.7% | [6] 8.85%

CN(C)Cc1cc(C(C)(C)C)ccc1-c1ccc(C(C)(C)C)cc1CN(C)C
inactive: [1] -42.4% | [2] -17.6% | [3] -39.5% | [4] 12.6% | [5] -31.2% | [6] -30.9%

CCC(C)(C)c1ccc(OCCOc2ccc(C(=O)O)cc2[N+](=O)[O-])cc1
inactive: [1] -4.1% | [2] 12.2% | [3] -3.9% | [4] -17.6% | [5] -6.6% | [6] -20.1%

C(=C\c1ccco1)/c1ccco1
inactive: [1] 25.1% | [2] 11.2% | [3] 12.3% | [4] 9.85% | [5] -20.9% | [6] -25.9%

Cc1cc(C)c(CSc2cc(N)nc(N)c2N)c(C)c1
inactive: [1] 15.4% | [2] 9.3% | [3] 1.25% | [4] 5.9% | [5] 6.9% | [6] 48.2%

CC(O)CCCCC(O)CCC[C@H](O)[C@H]1CCC([C@H]2CCC([C@@H](O)CCCCCCCCCCCCC3=C[C@H](C)OC3=O)O2)O1 (stereo partly specified)
inactive: [1] 40.9% | [2] 29.1% | [5] -16.7%
active: [3] 71.2% | [4] 85.5% | [6] 81.7%

O=S(=O)(SC1=NCCN1)c1cccc2ccccc12
inactive: [1] 3% | [2] 3.5% | [3] 20.1% | [4] 30% | [5] -3% | [6] 8.45%

O=C(O)C#Cc1ccccc1
inactive: [1] 25.7% | [2] -27.9% | [3] -1.8% | [4] 2.6% | [5] -23.2% | [6] 0.3%

CC(C)(C)C(=O)C1C(=O)c2ccccc2C1=O
inactive: [1] 50.6% | [2] 21.8% | [3] 54% | [4] -35.5% | [5] 5.95% | [6] 31.9%

Cc1c(Cl)cccc1NC(=O)C1CC(Br)C(Br)CC1C(=O)O (stereo unspecified)
inactive: [1] 1.5% | [2] 6.7% | [3] 1.5% | [4] -48.5% | [5] 9.35% | [6] 31.3%

CCOC(=O)c1ccc(NC(=O)Nc2ccc(OC)c([N+](=O)[O-])c2)cc1
inactive: [1] -5.9% | [2] -3.6% | [3] 12.5% | [4] -15.7% | [5] 17.8% | [6] -5.2%

O=C(c1ccc(Cl)cc1)c1ccc2ccccc2c1
inactive: [1] -5.3% | [2] -8.6% | [3] 5.35% | [4] -3.4% | [5] 7.8% | [6] 4.1%

CCc1cc(C(C)(C)C)c(O)c(C(C)(C)C)c1
inactive: [1] 33.6% | [2] 9.65% | [3] 6.25% | [4] 25.2% | [5] 8.4% | [6] 35.4%

COc1ccc(C(C)=O)cc1CO/N=C1\CSCc2ccccc21
inactive: [1] 22.9% | [2] 12.4% | [3] 34.5% | [4] 22.4% | [5] 48.2% | [6] 12.2%

CC1(C)c2ccccc2C(=O)c2ccccc21
inactive: [1] 8.1% | [2] 6.65% | [3] 2.6% | [4] -4.6% | [5] -2.75% | [6] 5.45%

COc1ccc(CC(=O)O)cc1OC
inactive: [1] 23.9% | [2] 0.55% | [3] 17.6% | [4] -24.4% | [5] -5.95% | [6] 23.9%

CNC(=O)Nc1ccc(C(=O)OCC(C)C)cc1
inactive: [1] 6.4% | [2] 8.7% | [3] 12.9% | [4] -34.1% | [5] -22.1% | [6] 7.45%

C[N+]1(C)N=C([O-])N(c2ccccc2F)C1=O
inactive: [1] 7.15% | [2] -7.35% | [3] 2.7% | [4] -17.1% | [5] -2.15% | [6] -0.7%

CCCCCC(/C=N/Nc1ccccn1)=C\c1ccccc1
inactive: [1] -0.25% | [2] -2.1% | [3] 3.9% | [4] -18.2% | [5] -17.4% | [6] -17.4%

CN(C)CCCNC(=O)NCCCCCCNC(=O)NCCCN(C)C
inactive: [1] 13.1% | [2] -9.85% | [3] 31.7% | [4] 18.4% | [5] 32.4% | [6] 19%

O=C1NC(=O)C(c2ccccc2)(C2CCOCC2)N1 (stereo unspecified)
inactive: [1] 11.1% | [2] 3.05% | [3] -2.65% | [4] -54.9% | [5] -9.65% | [6] 28.4%

COc1cc(C(=O)NN(C)C)cc(OC)c1OC
inactive: [1] 13.5% | [2] 0.65% | [3] -9.95% | [4] 10.8% | [5] -7.95% | [6] -18.5%

O=C(Nc1ccccc1Cl)Nc1cccc2ccccc12
inactive: [1] 15.2% | [2] 1.3% | [3] 17.8% | [4] -1.6% | [5] 4.55% | [6] 8.65%

C(=N\N1CCN(/N=C/c2ccc(OCc3ccccc3)cc2)CC1)/c1ccc(OCc2ccccc2)cc1
inactive: [1] -12.6% | [2] -3.95% | [3] 7.65% | [4] -19.4% | [5] 0.2% | [6] -16.8%

S=C(NCN1CCOCC1)NCN1CCOCC1
inactive: [1] -14.8% | [2] 5.75% | [3] -5.2% | [4] -2.7% | [5] 2.05% | [6] -16%

Nc1ccc(CP(=O)(O)O)cc1
inactive: [1] -8.4% | [2] 14.8% | [3] -3.65% | [4] -8.1% | [5] 16.1% | [6] 24.9%

Cn1c2ccccc2c2nn3cnnc3nc21
inactive: [1] 18.1% | [2] 41.3% | [3] -3.3% | [4] 25.5% | [5] 22.1% | [6] -1.95%

CCCCCCC1(C)CCC(=O)O1 (stereo unspecified)
inactive: [1] 15.3% | [2] 8.45% | [3] 6.2% | [4] -6.25% | [5] -5.9% | [6] 14.4%

CC(=O)NC1C(OC(C)C(=O)NC(C(=O)NC(CCC(=O)NCCCNC2c3ccccc3Nc3cccc([N+](=O)[O-])c32)C(N)=O)C(C)C)C(O)C(CO)OC1(C)OCc1ccccc1 (stereo unspecified)
inactive: [1] -29.1% | [2] -20.4% | [3] 4.3% | [4] 13.4% | [5] -25.8% | [6] 3.25%

CCCCCCCCCCCCCCCCO
inactive: [1] -14.4% | [2] -14.2% | [3] -13.6% | [4] -16.3% | [5] -15.2% | [6] -12.4%
